Laboratory results from PubChem BioAssay AID2533 (National Center for Advancing Translational Sciences (NCATS), 2010).
Several values for one entry are separate records, joined by “and”; a condition that tells them apart may be missing. Equal values may be shown once. Records with an inconclusive call do not appear. A number with no mark means an inactive call. Activity calls are given as the source filed them. Calls come from the whole dose curve; as a rule, active = well fitted activation curve with a large enough effect; inconclusive = small, poorly fitted or top-dose-only effect; inactive = flat fitted curve, though single readings scatter.

biological target: Pyruvate kinase PKM (Homo sapiens) (UniProt P14618); assay: Confirmation Concentration-Response Assay for Activators of Human Muscle isoform 2 Pyruvate Kinase: for Probe SAR; conditions: purified PKM2, ATP generation, Kinase-Glo luminescence; series mostly up to 57.5 µM; activity change, positive = activation: at the top concentration; note: nearly all actives have a fitted effect of over 60% in size; for activity change, positive = activation: % of control where 0% means no effect
From the text: NIH Chemical Genomics Center [NCGC]
Matthew G. Vander Heiden, M.D., Ph.D. [Harvard Medical School, 77 Avenue Louis Pasteur, Boston, MA 02115]
Human pyruvate kinase muscle 2 (hPK-M2) enzyme was supplied as a highly purified (>95% pure) preparation from Harvard Medical School and assayed for its ability to generate ATP from ADP using phosphoenolpyruvate (PEP) as a substrate. ATP generation was detected in a coupled reaction by luciferase-mediated luminescence, an ATP-dependent process. […] The enzyme was assayed at an intermediate level of activity to screen for both inhibitors and activators.
NCGC Assay Protocol Summary:
Three uL of substrate mix (at r.t.) in assay buffer (50 mM Imidazole pH7.2, 50 mM KCl, 7 mM MgCl2, 0.01% Tween 20, 0.05% BSA) was dispensed into white solid bottom 1,536 well microtiter plates so that the final concentrations of substrates in the assay were 0.1 mM ADP and 0.5 mM PEP. 23 nL of compound were delivered by a pin tool and 1 uL of enzyme mix (final concentration of 0.1 nM) in assay buffer (4 degree Celsius) was added. Plates were incubated at room temperature for 1 hour. Two uL of detection mix (Kinase-Glo, Promega; at 4 degree Celsius protected from light) was added and luminescence read by a ViewLux (Perkin Elmer) at 1 second exposure/plate. Data were normalized to the uninhibited (column 3) and AC100 inhibition (no enzyme in column 2). To monitor activation, the first column contained a titration of the activator, NCGC00031955-03 (16-point 1:2 dilutions in duplicate starting at 57 uM) and the first 16 rows of column 4 contained 57 uM of NCGC00031955-03.
Potency is the fitted concentration of half-maximal effect.

Chain of Pyruvate kinase PKM (Homo sapiens) (P14618 whole entry, looked up, canonical isoform): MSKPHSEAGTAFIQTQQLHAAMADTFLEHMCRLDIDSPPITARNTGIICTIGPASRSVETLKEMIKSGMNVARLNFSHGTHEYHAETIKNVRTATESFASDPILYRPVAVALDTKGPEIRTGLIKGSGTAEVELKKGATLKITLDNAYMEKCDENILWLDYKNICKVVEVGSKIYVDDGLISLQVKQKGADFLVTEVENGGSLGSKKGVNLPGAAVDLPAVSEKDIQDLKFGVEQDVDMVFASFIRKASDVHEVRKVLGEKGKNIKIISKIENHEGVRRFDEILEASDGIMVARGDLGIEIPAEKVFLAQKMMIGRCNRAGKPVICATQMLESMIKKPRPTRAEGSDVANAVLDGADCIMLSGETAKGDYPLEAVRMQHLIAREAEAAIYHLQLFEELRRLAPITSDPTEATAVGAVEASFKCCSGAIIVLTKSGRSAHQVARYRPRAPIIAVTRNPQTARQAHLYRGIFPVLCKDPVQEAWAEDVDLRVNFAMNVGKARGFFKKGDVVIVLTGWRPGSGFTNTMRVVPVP

Structure (SMILES)	Potency	activity change, positive = activation
COc1cc(F)c(S(=O)(=O)N2CCCN(S(=O)(=O)c3cccc(N)c3)CC2)c(F)c1	1.16 µM (active) and 1.46 µM (active)	
COC(=O)c1ccccc1S(=O)(=O)Nc1cc(=O)c2ccccc2[nH]1		0.863%
Cc1ccc(C)c(O)c1		1.47%
O=S1(=O)N=C(Oc2ccc(Br)cc2)c2ccccc21		1.34%
O=C1c2ccccc2C(=O)N1Cc1ccncc1		1.39%
O=C1c2ccccc2C(=O)N1c1cc(=O)c2ccccc2[nH]1		-41.7%
O=S1(=O)N=C(Oc2cccc(C(F)(F)F)c2)c2ccccc21		7.06%
O=C1c2ccccc2C(=O)N1c1nccs1		-2.41%
Cc1ccc(NS(=O)(=O)c2ccc3c(c2)CC(=O)N3C)cc1C	3.66 µM (active)	
Cc1ccc(NS(=O)(=O)c2ccc(N3CCCC3=O)cc2)cc1C		18.2%
O=C1CCc2cc(S(=O)(=O)Nc3ccccn3)ccc2N1		28.5%
O=C1c2ccccc2C(=O)N1c1cncc2ccccc12		11.1%
Cc1ccc2nc(-c3ccc(C)o3)c(NC3CCCC3)n2c1		11.9%
O=C1CCc2cc(S(=O)(=O)Nc3ccc(F)cc3)ccc2N1	6.51 µM (active)	
O=S(=O)(Nc1ccc(O)c(NS(=O)(=O)c2ccccc2)c1)c1ccccc1		21.5%
Cc1ccc2nc(-c3ccc(C)o3)c(Nc3ccc(F)cc3)n2c1		16%
COc1ccc(O)cc1		7.63%
Cc1ccc(NS(=O)(=O)c2cc3c(cc2/C=C/c2ccccc2)NC(=O)CO3)cc1C		19.8%
O=S1(=O)N=C(Oc2ccccc2-c2ccccc2)c2ccccc21		-14.7%
CC(=O)Nc1cccc(S(=O)(=O)N2CCN(S(=O)(=O)c3ccc4c(c3)OCCO4)CC2)c1	1.03 µM (active)	

Structure (SMILES)	Potency	activity change, positive = activation
COc1cc(F)c(S(=O)(=O)N2CCN(S(=O)(=O)c3cccs3)CC2)c(F)c1	0.0366 µM (active)	
O=C1c2ccccc2C(=O)N1c1cccnc1		7.54%
COc1ccc(Nc2c(-c3ccc(C)o3)nc3ccccn23)cc1		23.2%
CNc1cccc(S(=O)(=O)N2CCCN(S(=O)(=O)c3ccc4c(c3)OCCO4)CC2)c1	0.103 µM (active)	
Fc1ccccc1-c1ccc(-c2nc3ccc(Cl)cn3c2Nc2ccc(Cl)cc2)o1		0.0036%
COc1ccc(-c2nc3cccc(C)n3c2Nc2ccc(C)cc2)cc1		14.6%
Cc1ccc(NS(=O)(=O)c2cccc(Cl)c2)cc1C	16.3 µM (active)	
O=S1(=O)N=C(N2CCOCC2)c2ccccc21		-8.06%
Cc1cccc(NS(=O)(=O)c2ccc3c(c2)CCC(=O)N3)c1	1.83 µM (active)	
Cc1cc(C)n2c(Nc3ccccc3)c(-c3ccc(C)o3)nc2n1	16.3 µM (active)	
O=C1c2ccccc2C(=O)N1c1ccc(Cl)cc1		7.81%
COc1ccc(N2C(=O)c3ccccc3C2=O)cc1		7.73%
CCNc1cccc(S(=O)(=O)N2CCN(S(=O)(=O)c3ccc4c(c3)OCCO4)CC2)c1	0.0819 µM (active)	
Cc1cc2c(s1)c1cnn(Cc3cc(F)ccc3F)c(=O)c1n2C	1.12 µM (active)	
Cc1ccc(-c2nc3cccc(C)n3c2Nc2ccc(F)cc2)o1		12.2%
Cc1cc(NS(=O)(=O)c2ccc3c(c2)CCC(=O)N3)ccc1F	0.461 µM (active)	
O=C1c2ccccc2C(=O)N1c1cccc2cccnc12		7.05%
O=S1(=O)N=C(Oc2ccccc2)c2ccccc21		10.6%
O=S1(=O)N=C(Oc2ccccc2C(F)(F)F)c2ccccc21		7.62%
Cc1ccc2nc(-c3ccc(C)o3)c(Nc3ccccc3)n2c1		5.7%
